# PrPC surface inh – inhibitors of human cell surface prion protein PrPC, primary screen, cell-based, TR-FRET. TR-FRET read-out. inhibition, % at 13.8 µM. Major prion protein (Homo sapiens), P04156. 0.43% of 370,000 active; in the data active means inhibition above about 24%; further: 0% = median of the test wells and 100% = reference compound wells
# BJeLR lethal – MLPCN primary cell-based screen for lethality selective to Ras in HRASV12 cells. BJeLR (HRASV12) viability, CellTiter-Glo ATP luminescence, 48 h. inhibition, % (concentration not given with the values). 0.17% of 300,000 active. AID 1554, 2009; in the data active means inhibition above about 50%
# GDH-TPI counter – GDH-TPI coupling enzyme inhibitors, primary screen, artefact control for M. tuberculosis FBA inhibitor project, biochemical, absorbance, full deck. GDH-TPI coupled enzyme counterscreen, NADH absorbance. inhibition, % at 4.8 µM. 1.2% of 360,000 active; in the data active means inhibition above about 30%;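 further: 0% = DMSO wells and 100% = wells lacking the enzyme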
# RecA intein inh – Mtb RecA intein splicing inhibitors, primary screen, biochemical, fluorescence, HTS. cell-free RecA intein splicing. AID 2221, 2009. 0.75% of 290,000 active. inhibition, % (no concentration beside the values). Protein RecA (Mycobacterium tuberculosis (strain ATCC 25618 / H37Rv)), P9WHJ3; in the data active means inhibition above about 30%;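 further: 0% = vehicle wells and 100% = reference inhibitor control wells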
# FBA Mtb inh – Mtb FBA enzyme inhibitors, primary screen, biochemical, fluorescence, strain H37Rv; purified M. tuberculosis FBA, fluorescence read-out; inhibition, % at 1 µM; 2.3% of 360,000 active; in the data active means inhibition above about 27%;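 further: 0% = vehicle and 100% = reference inhibitor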
# GFP chromophore – counter-screen: blocks GFP chromophore formation, dose response, counter-screen, biochemical, fluorescence, homogeneous; AID 434968, 2010; 83% of 2,100 active; EC50, µM; shares compounds with RecA intein inh; cell-free GFP chromophore formation; call rule not given here
# * hit, by the source's call; · = not tested or not shown. In the library only some 4.2% were active in any assay of this set; here they are far more common.
SMILES,PrPC surface inh,BJeLR lethal,GDH-TPI counter,RecA intein inh,FBA Mtb inh,GFP chromophore
CCOC(=O)[C@]12CCCC=C1N(CCCOC)C(=O)[C@@H]2CC(=O)N1CCN(C(=O)c2ccco2)CC1,-2,·,·,·,·,·
COC(=O)c1ccccc1NC1=C/C(=N\S(=O)(=O)c2cccs2)c2ccccc2C1=O,-14,-4,16,81*,-1,0.1*
Cc1ccc(S(=O)(=O)NCC2CCC(C(=O)NCCCN3CCOCC3)CC2)cc1 (stereo not given),0,3,0,1,1,>38
O=C(NC1=C(Nc2ccc(Cl)cc2)C(=O)c2ccccc2C1=O)c1ccccc1,5,-5,2,49*,-1,25*
C=CCc1c(C)c(C#N)c2nc3ccccc3n2c1N1CCCCC1,2,-6,0,-16,3,·
CN1CCc2cc3c(c4c2C1Cc1ccccc1-4)OCO3 (stereo not given),-42,0,10,55*,-2,0.87*
O=c1cc(-c2ccc(Cl)cc2)[nH][nH]1,-8,-1,-10,94*,0,1.9*
CCc1ccc(S(=O)(=O)Nc2ccc(O)c3ccccc23)cc1,-18,-4,-4,92*,5,0.15*
CC(=O)Nc1sc2c(c1-c1nc3ccccc3s1)CCOC2,-4,·,·,·,·,·
COc1ccc(N2CCN(CCNS(=O)(=O)c3ccc(F)cc3)CC2)cc1,-3,·,·,·,·,·
CCN(CC)C(=O)Cn1cc(C(=O)C(=O)N2CCCc3ccccc32)c2ccccc21,-3,·,10,-2,0,·
O=C(NC1=C(NC2CCS(=O)(=O)C2)C(=O)c2ccccc2C1=O)c1ccccc1 (stereo not given),-17,40,1,84*,-2,1*
Cc1ccc2[nH]c(=O)c(CN(CCc3ccccc3)Cc3nnnn3CC3CCCO3)cc2c1 (stereo not given),-8,-13,6,4,7,·
Cc1cc(C)c(S(C)(=O)=O)c(Oc2cccc(C(F)(F)F)c2)n1,-5,3,2,33*,3,>38
CC1=NNC(=O)/C1=C\c1cn(-c2ccccc2)nc1-c1cccs1,2,56*,16,97*,-1,2.8*
COc1cc(/C=C2\C(=O)N(CCC#N)N=C2C)ccc1OCC(=O)Nc1ccccc1,0,3,0,79*,-1,5.6*
COc1ccc2oc(C(=O)OCC(=O)Nc3ccc(OC)c(S(N)(=O)=O)c3)c(C)c2c1,4,-2,7,-2,27,·
Cn1ncnc2c(=O)n(C)c(=O)nc1-2,·,21,12,97*,-3,0.09*
COc1ccc(C(=O)/C(=C/c2cccs2)c2nc3ccccc3o2)cc1,-6,5,30,46*,3,>38
COC(=O)[C@]12C[C@H](CC(=O)NCc3ccccc3)C(=O)N(Cc3ccccc3)C1=C[C@H](C(C)C)O[C@@H]2C1CC1,4,·,·,·,·,·
CCCCNC1=CC(=O)C(=O)c2ccccc21,-32,11,2,97*,-6,0.98*
CCCc1[nH][nH]c(=O)c1C(c1cccc(Cl)c1)C(C#N)C#N (stereo not given),-6,-1,5,52*,2,9.4*
Cc1cc(C)cc(C(=O)OCCN2CCN(C3CN(Cc4cn(Cc5ccccc5F)nn4)S(=O)(=O)C3)CC2)c1 (stereo not given),-4,·,·,·,·,·
O=C(CCl)N(c1ccccc1)c1ccccc1,-3,21,-2,80*,1,22*
CSCCC(NC(=O)c1ccc(Cl)cc1)C(=O)O (stereo not given),-2,6,2,-1,4,·
SMILES,PrPC surface inh,BJeLR lethal,GDH-TPI counter,RecA intein inh,FBA Mtb inh,GFP chromophore
Cc1cc(=O)n(C2CCS(=O)(=O)C2)[nH]1 (stereo not given),-4,·,-4,93*,2,3.8*
COc1ccc(-c2cc(-c3nnc(SCC(=O)Nc4nccs4)n3N)[nH]n2)cc1,7,·,·,·,·,·
O=C(N[C@@H](Cc1ccccc1)C(=O)N1CCC2CCN(S(=O)(=O)c3ccccc3)CC21)[C@@H]1CCCN1 (stereo not given in full),-7,·,·,·,·,·
N#CC(c1ccccc1)c1cnccn1 (stereo not given),-8,-14,-14,33*,2,>38
CCCCCc1ccc(NC(=O)OCCCN2CCC3(CCC(c4ccccc4)CC3)C2=O)cc1 (stereo not given),5,·,·,·,·,·
COc1ccc(N2C(N)=NC(N)=NC2(C)C)cc1,1,6,4,·,0,·
Cn1c2ccccc2c(=O)c2cc(C#Cc3cccc(N)c3)ccc21,·,·,15,·,8,·
Cn1c(C(C#N)C(=O)Cc2cccc3ccccc23)nc2ccccc21 (stereo not given),-3,20,7,-1,0,·
COC(=O)C[C@H]1CC[C@@H]2[C@@H](COc3ccc(NC(=O)c4ccno4)cc3C(=O)N2C)O1,-3,·,·,·,·,·
Fc1ccc(Nc2nc(NCc3ccco3)c3ccccc3n2)cc1,18,-4,-2,49*,2,18*
CCOC(=O)CCCNC(=O)OCCCN1CCC2(CCC(c3ccccc3)CC2)C1=O (stereo not given),3,·,·,·,·,·
Cc1[nH]c2ccc(F)cc2c1CCN(Cc1cccnc1)C(=S)Nc1ccc(F)cc1,-3,12,-3,40*,0,>38
COc1ccc(-c2[nH]nc3c2C(c2ccccc2OC(=O)N2CCOCC2)C(C#N)=C(N)O3)cc1 (stereo not given),-5,2,-7,71*,0,21*
O=[N+]([O-])c1cc(C(F)(F)F)cc([N+](=O)[O-])c1NCCNC(=S)Nc1ccc(Cl)c(Cl)c1,-2,17,-15,30*,-3,>38
O=c1c2nncn2c2cc(C(F)(F)F)ccc2n1CCNc1ncc(C(F)(F)F)cc1Cl,-11,-2,3,3,0,·
O=C(Nc1ccc(C(F)(F)F)cc1)OC1CC2CC1[C@H]1CCCCN1C2 (stereo not given in full),3,·,·,·,·,·
O=C(CCl)N(CCc1ccccc1)CCc1ccccc1,-10,12,6,74*,5,20*
COc1ccccc1CCN=C(N)NS(=O)(=O)c1ccc(C)cc1,2,7,5,2,-1,·
Cc1ccc2c(c1)C(CS(=O)(=O)NC1CCCC1)NC2 (stereo not given),-6,·,·,·,·,·
Cn1nc(-c2ccccn2)nc2c(=O)n(C)c(=O)nc1-2,5,22,-18,95*,-22,0.41*
COc1cccc(Oc2nnnn2-c2ccccc2)c1,7,8,-2,-1,1,·
O=c1c(-c2c(O)cc(O)c3c(=O)cc(-c4ccc(O)cc4)oc23)c(-c2ccc(O)cc2)oc2cc(O)cc(O)c12,-1,·,23,·,-1,·
OC(c1ccccc1)(c1ccccc1)C1CCN(CCCNc2ccc(Cl)cc2Cl)CC1,-20,·,·,·,·,·
CSCCC(NC(=O)OCc1ccccc1)C(=O)NC(Cc1c[nH]c2ccccc12)C(=O)O (stereo not given),-4,·,·,·,·,·

# Bioassay records as filed in PubChem BioAssay.
